Test results taken from the supplement of paper PMC9694430.

Key:
Assay in all cases: thermal shift delta Tm vs DMSO control; higher = stronger stabilization (binding)
Conditions in all cases: 12.5 µM; protein concentration 2 µM
LOC_OS01G57100-cb003 = test system: LOC_OS01G57100-cb003
Procedure, shortened: (§1)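 The melting temperature shift given here is a triplicate mean, measured against protein that received only DMSO. Melting temperatures came from Boltzmann fits of differential scanning fluorimetry data on E. coli-expressed, purified rice kinase domain constructs. Each 19.5 μl well contained 2 μM kinase, 100 mM potassium phosphate pH 7.5, 150 mM NaCl, 10% glycerol, 5 × SYPRO Orange and compound in DMSO. Plates were scanned from 25°C to 95°C at 0.05°C/s.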

LOC_OS01G60330-cb001 = test system: LOC_OS01G60330-cb001
Procedure, shortened: as §1

LOC_OS01G60700-cb002 = test system: LOC_OS01G60700-cb002
Procedure, shortened: as §1

LOC_OS01G63280-cb003 = test system: LOC_OS01G63280-cb003
Procedure, shortened: as §1

LOC_OS01G67340-cb003 = test system: LOC_OS01G67340-cb003
Procedure, shortened: as §1

LOC_OS01G70970-cb002 = test system: LOC_OS01G70970-cb002
Procedure, shortened: as §1

LOC_OS02G07810-cb001 = test system: LOC_OS02G07810-cb001
Procedure, shortened: as §1

LOC_OS02G08530-cb003 = test system: LOC_OS02G08530-cb003
Procedure, shortened: as §1

LOC_OS02G14120-cb001 = test system: LOC_OS02G14120-cb001
Procedure, shortened: as §1

LOC_OS02G17970-cb001 = test system: LOC_OS02G17970-cb001
Procedure, shortened: as §1

LOC_OS02G45750-cb003 = test system: LOC_OS02G45750-cb003
Procedure, shortened: as §1

LOC_OS02G54510-cb004 = test system: LOC_OS02G54510-cb004
Procedure, shortened: as §1

LOC_OS03G04050-cb001 = test system: LOC_OS03G04050-cb001
Procedure, shortened: as §1

LOC_OS03G12390-cb001 = test system: LOC_OS03G12390-cb001
Procedure, shortened: as §1

LOC_OS03G27990-cb004 = test system: LOC_OS03G27990-cb004
Procedure, shortened: as §1

LOC_OS03G50450-cb001 = test system: LOC_OS03G50450-cb001
Procedure, shortened: as §1

LOC_OS03G50810-cb003 = test system: LOC_OS03G50810-cb003
Procedure, shortened: as §1

LOC_OS04G35114-cb001 = test system: LOC_OS04G35114-cb001
Procedure, shortened: as §1

LOC_OS04G38480-cb003 = test system: T1, LOC_OS04G38480-cb003
T1 sequence (whole entry): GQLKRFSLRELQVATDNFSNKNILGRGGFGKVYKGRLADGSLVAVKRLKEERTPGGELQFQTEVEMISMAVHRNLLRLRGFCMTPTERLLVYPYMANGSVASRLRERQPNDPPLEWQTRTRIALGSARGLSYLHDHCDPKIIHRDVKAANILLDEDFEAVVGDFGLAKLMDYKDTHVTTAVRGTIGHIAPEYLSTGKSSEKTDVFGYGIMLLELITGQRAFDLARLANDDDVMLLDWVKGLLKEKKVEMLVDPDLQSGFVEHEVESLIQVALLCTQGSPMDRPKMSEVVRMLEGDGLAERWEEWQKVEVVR
Procedure, shortened: as §1

LOC_OS04G41100-cb001 = test system: T2, LOC_OS04G41100-cb001
T2 sequence (whole entry): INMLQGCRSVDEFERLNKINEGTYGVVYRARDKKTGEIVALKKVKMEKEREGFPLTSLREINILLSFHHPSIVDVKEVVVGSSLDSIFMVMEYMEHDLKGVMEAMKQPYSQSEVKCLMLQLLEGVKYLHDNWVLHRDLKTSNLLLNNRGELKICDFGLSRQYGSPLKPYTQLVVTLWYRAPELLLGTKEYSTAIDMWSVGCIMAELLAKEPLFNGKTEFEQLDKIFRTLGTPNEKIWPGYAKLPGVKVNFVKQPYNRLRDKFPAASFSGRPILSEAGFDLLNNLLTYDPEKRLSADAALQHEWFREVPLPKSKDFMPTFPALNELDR
Procedure, shortened: as §1

SMILES | thermal shift delta Tm (LOC_OS01G57100-cb003) | thermal shift delta Tm (LOC_OS01G60330-cb001) | thermal shift delta Tm (LOC_OS01G60700-cb002) | thermal shift delta Tm (LOC_OS01G63280-cb003) | thermal shift delta Tm (LOC_OS01G67340-cb003) | thermal shift delta Tm (LOC_OS01G70970-cb002) | thermal shift delta Tm (LOC_OS02G07810-cb001) | thermal shift delta Tm (LOC_OS02G08530-cb003) | thermal shift delta Tm (LOC_OS02G14120-cb001) | thermal shift delta Tm (LOC_OS02G17970-cb001) | thermal shift delta Tm (LOC_OS02G45750-cb003) | thermal shift delta Tm (LOC_OS02G54510-cb004) | thermal shift delta Tm (LOC_OS03G04050-cb001) | thermal shift delta Tm (LOC_OS03G12390-cb001) | thermal shift delta Tm (LOC_OS03G27990-cb004) | thermal shift delta Tm (LOC_OS03G50450-cb001) | thermal shift delta Tm (LOC_OS03G50810-cb003) | thermal shift delta Tm (LOC_OS04G35114-cb001) | thermal shift delta Tm (LOC_OS04G38480-cb003) | thermal shift delta Tm (LOC_OS04G41100-cb001)
CC(C)(C)NS(=O)(=O)c1cncc(-c2cc(F)c3nc(N)nn3c2)c1 | 1.55 °C | 0.87 °C | 1.82 °C | 0.83 °C | 0.93 °C | 0.9 °C | 1.06 °C | 0.86 °C | -0.33 °C | 2.29 °C | 0.74 °C | 0.24 °C | 0.64 °C | 0.19 °C | 0.94 °C | 0.53 °C | 0.4 °C | 0.87 °C | 0.98 °C | 0.29 °C
COc1ccc(Cl)cc1NC(=O)Nc1cc(C)nc2ccccc12 | 1.28 °C | 1.01 °C | 0.92 °C | 0.87 °C | 0.83 °C | 0.66 °C | 1.12 °C | 0.89 °C | 0.14 °C | 0.65 °C | 0.37 °C | 0.12 °C | 0.38 °C | 0.21 °C | 0.52 °C | 0.68 °C | 0.32 °C | 0.93 °C | 0.32 °C | 0.36 °C
CC(C)(C)c1ccc(S(=O)(=O)/C=C/C#N)cc1 | 3.12 °C | -0.21 °C | 1.42 °C | -3.74 °C | 0.12 °C | -4.09 °C | 0.63 °C | 1.02 °C | -0.46 °C | 5.71 °C | -0.34 °C | 1.26 °C | 0.18 °C | -0.99 °C | -0.83 °C | 0.05 °C | -1.59 °C | -1.78 °C | 1.74 °C | -0.39 °C
CC(C)NC(=O)C1CCC(n2c(NC(=O)c3ccc(F)cc3)nc3ccc(CN4CCC(C(C)(C)O)CC4)cc32)CC1 (stereo not given) [Belizatinib (TSR-011)] | 0.68 °C | 1.95 °C | 0.11 °C | 0.25 °C | 2.85 °C | 6.79 °C | -0.66 °C | 5.19 °C | 4.13 °C | -0.03 °C | 1.72 °C | 1.61 °C | 0.67 °C | 6.22 °C | 1.09 °C | 0.85 °C | 3.76 °C | 6.28 °C | 1.98 °C | 0.49 °C
O=S(=O)(NCCNC/C=C/c1ccc(Br)cc1)c1cccc2cnccc12 | 1.34 °C | 0.45 °C | 0.98 °C | 0.58 °C | -0.25 °C | 0.05 °C | 1.39 °C | 0.72 °C | 0.95 °C | 0.98 °C | 0.56 °C | 0.32 °C | 0.25 °C | 0.22 °C | 0.02 °C | 0.46 °C | 0.01 °C | 0.54 °C | 0.79 °C | 0.63 °C
CCN(CC)CCNC(=O)c1c(C)[nH]c(/C=C2\C(=O)Nc3ccc(-c4csc(-c5ccccc5)n4)cc32)c1C [Amcasertib (BBI503)] | 0.34 °C | 0.8 °C | -0.11 °C | 0.21 °C | 0.03 °C | 0.3 °C | -0.19 °C | 3.7 °C | 4.69 °C | -0.15 °C | 0 °C | 0.74 °C | 0.42 °C | 0.16 °C | 0.77 °C | 1.61 °C | 7.41 °C | 15 °C | 1.78 °C | 0.78 °C
